Experimental findings from PubChem BioAssay (NCATS) are described below.

Assay [1] has as its target Atrial natriuretic peptide receptor 1 (Homo sapiens) (UniProt P16066). Description: Natriuretic polypeptide receptor (hNpr1) antagonism - Pilot screen (AID 1347049; calls by dose curve;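 also: agonist-evoked cGMP luminescence read 20 min after hNppA addition; series mostly up to about 58 µM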). A digest of the protocol: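 Readout is cGMP-driven firefly luciferase luminescence in HEK293 cells carrying hNpr1 and a PDE5-domain GloSensor, read before and 20 min after 0.1 nM hNppA stimulation. Cells had 2% substrate reagent for 2 h and test compound for 30 min.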

Assay [2] can be described thus: NS1 protein of Zika virus - qHTS assay to identify small molecule inhibitors in human HEK 293 cells (AID 1347053). Also: nearly all actives have a fitted effect of over 55% in size. Also: potency is read from the fitted curve at half-maximal effect. A digest of the protocol:
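Inhibition of NS1 expression was scored in HEK 293 cells given compound 1 h ahead of MR766 virus (MOI = 0.5). Following 24 h at 37 C, two anti-NS1 antibodies generated a TR-FRET signal, scaled between uninfected and infected controls.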
In general terms: qHTS replaces the single test concentration by a dilution series.

The target in assay [3] is T1, Tyrosine-protein phosphatase non-receptor type substrate 1 (Homo sapiens) + Leukocyte surface antigen CD47 (Homo sapiens) (UniProt P78324+Q08722). Nature of the assay: CD47-SIRPalpha protein protein interaction - LANCE assay qHTS validation (AID 1347057; active = well fitted curve in the direction sought with a large enough effect in the signal ratio, with a control signal flat, not every such curve was filed as active; the % refers to the signal ratio; also: series mostly up to about 38 µM). An outline of the steps:
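First, His-tagged CD47 and Eu-labelled anti-His antibody met the compound for 30 min; next, site-specifically biotinylated SIRPalpha was added for 30 min; finally streptavidin-APC was added before reading the TR-FRET ratio.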

The target of assay [4] is T1, Tyrosine-protein phosphatase non-receptor type substrate 1 (Homo sapiens) + Leukocyte surface antigen CD47 (Homo sapiens). Description: CD47-SIRPalpha protein protein interaction - HTRF assay qHTS validation (AID 1347058; active = well fitted curve in the direction sought with a large enough effect in the signal ratio, not every such curve was filed as active; the % refers to the signal ratio;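 also: recombinant soluble extracellular CD47 with His tag and biotinylated SIRPalpha domains; series mostly up to about 38 µM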). An outline of the steps:
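TR-FRET read (Ch1/Ch2 ratio) of soluble extracellular CD47 and Avi-biotinylated SIRPalpha domains in PBS pH 7.4 with 0.05% IGEPAL; 7-point compound titration. Sequential 30 min room-temperature steps; non-biotinylated SIRPalpha as control inhibitor.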
(In TR-FRET formats the signal depends on donor and acceptor labels being close together.)

The target is the same in assay [5]. Description: CD47-SIRPalpha protein protein interaction - Alpha assay qHTS validation (AID 1347059).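 Also: bead proximity luminescence from CD47 binding SIRPalpha after compound preincubation with SIRPalpha.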 A digest of the protocol: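 Binding is measured by AlphaScreen proximity: Ni-NTA acceptor beads capture His-CD47, streptavidin donor beads capture biotin-SIRPalpha. Each of three additions (SIRPalpha with compound, CD47, beads) incubates 30 min at room temperature protected from light.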

The target in assay [6] is Parathyroid hormone/parathyroid hormone-related peptide receptor (Homo sapiens) (UniProt Q03431). Nature of the assay: qHTS for PTHR1 Agonists: Optimization Screen against the NCGC LOPAC library (AID 1347079).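 Also: GloSensor cAMP luminescence in HEK-293 GP2 cells expressing human PTHR1 with IBMX.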 An outline of the steps:
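Compounds were tested across a qHTS titration. PTHR1-expressing GP2 cells report cAMP rises via GloSensor luminescence after 1 hr compound exposure at 37C with IBMX present.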

The nature of assay [7]: qHTS of pediatric cancer cell lines to identify multiple opportunities for drug repurposing: Primary screen for SJ-GBM2 cells (AID 1347091). Also: potency is read from the fitted curve at half-maximal effect. An outline of the steps: (§1)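 Cell viability, CellTiter-Glo luminescence; 500-1,000 cells/well, 8- or 11-point titration, 48 h compound exposure at 37 degrees C, 5% CO2. Controls: DMSO neutral, bortezomib 2.3 µM final as positive.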
Assay [8] can be described thus: qHTS of pediatric cancer cell lines to identify multiple opportunities for drug repurposing: Primary screen for A673 cells (AID 1347092). Also: nearly all actives have a fitted effect of over 45% in size. Also: potency is read from the fitted curve at half-maximal effect. An outline of the steps:
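48 h compound exposure, A673, 500-1,000 cells/well, 37 degrees C/5% CO2. MIPE: 11-point, 0.78 nM-46 µM; NPC: 8-point, 0.59 nM-46 µM (final). Readout CellTiter-Glo luminescence after 15 min RT.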

Assay [9] in a line: qHTS of pediatric cancer cell lines to identify multiple opportunities for drug repurposing: Primary screen for SK-N-MC cells (AID 1347093). Also: potency is read from the fitted curve at half-maximal effect. A digest of the protocol: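 Metabolically active cells were quantified by ATP-dependent luminescence (CellTiter-Glo, 15 min at room temperature) following 48 h treatment. Cells had been plated at 500-1,000 per well and settled for 5 h beforehand.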

Assay [10] is described as follows: qHTS of pediatric cancer cell lines to identify multiple opportunities for drug repurposing: Primary screen for BT-37 cells (AID 1347094). Also: potency is read from the fitted curve at half-maximal effect. A digest of the protocol: (§2)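 Phenotypic viability qHTS, 48 h compound exposure, CellTiter-Glo luminescence read-out; multi-concentration dosing so that potency and efficacy derive directly from the primary screen's curves.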

A short description of assay [11]: qHTS of pediatric cancer cell lines to identify multiple opportunities for drug repurposing: Primary screen for NB-EBc1 cells (AID 1347095). Also: potency is read from the fitted curve at half-maximal effect. A digest of the protocol: as §2
Assay [12] is described as follows: qHTS of pediatric cancer cell lines to identify multiple opportunities for drug repurposing: Primary screen for U-2 OS cells (AID 1347096). Also: nearly all actives have a fitted effect of over 50% in size. A digest of the protocol:
(§3)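 Cells (500-1,000/well) rested 5 h, then received compounds for 48 h; metabolically active cells were measured by CellTiter-Glo luminescence. Final concentrations spanned up to 46 µM (MIPE, 11-point) or 0.59 nM-46 µM (NPC, 8-point) in primary screens, 11-point in follow-ups.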

The nature of assay [13]: qHTS of pediatric cancer cell lines to identify multiple opportunities for drug repurposing: Primary screen for Saos-2 cells (AID 1347097). Also: nearly all actives have a fitted effect of over 40% in size. Also: potency is read from the fitted curve at half-maximal effect. A digest of the protocol:
as §2

A short description of assay [14]: qHTS of pediatric cancer cell lines to identify multiple opportunities for drug repurposing: Primary screen for SK-N-SH cells (AID 1347098). Also: nearly all actives have a fitted effect of over 65% in size. Also: potency is read from the fitted curve at half-maximal effect. A digest of the protocol:
as §3

Assay [15] in a line: qHTS of pediatric cancer cell lines to identify multiple opportunities for drug repurposing: Primary screen for NB1643 cells (AID 1347099). Also: nearly all actives have a fitted effect of over 50% in size. Also: potency is read from the fitted curve at half-maximal effect. An outline of the steps: as §2
Assay [16] can be described thus: qHTS of pediatric cancer cell lines to identify multiple opportunities for drug repurposing: Primary screen for LAN-5 cells (AID 1347100). Also: potency is read from the fitted curve at half-maximal effect. An outline of the steps:
as §3

Assay [17] is described as follows: qHTS of pediatric cancer cell lines to identify multiple opportunities for drug repurposing: Primary screen for BT-12 cells (AID 1347101). Also: nearly all actives have a fitted effect of over 25% in size. Also: potency is read from the fitted curve at half-maximal effect. A digest of the protocol:
as §3

Assay [18] addresses Atrial natriuretic peptide receptor 2 (Homo sapiens) (UniProt P20594). Description: Natriuretic polypeptide receptor (hNpr2) antagonism - Pilot subtype selectivity assay (AID 1347050; calls by dose curve; also: potency is read from the fitted curve at half-maximal effect). An outline of the steps: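 Pilot selectivity screen against hNpr2: HEK293 cGMP-sensor cells are treated with LOPAC1280 compounds, then with hNppC peptide at 1 nM final. The cGMP-driven luminescence change over 20 min at room temperature is the read-out.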

Assay [19] in a line: qHTS of pediatric cancer cell lines to identify multiple opportunities for drug repurposing: Primary screen for TC32 cells (AID 1347089). Also: nearly all actives have a fitted effect of over 60% in size. Also: potency is read from the fitted curve at half-maximal effect. An outline of the steps: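 In the primary qHTS, MIPE compounds were tested at 11 concentrations (0.78 nM to 46 µM) and NPC compounds at 8 (0.59 nM to 46 µM) on TC32 cells for 48 h. CellTiter-Glo luminescence gave viability.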
Assay [20] in a line: qHTS of pediatric cancer cell lines to identify multiple opportunities for drug repurposing: Primary screen for DAOY cells (AID 1347090). Also: nearly all actives have a fitted effect of over 55% in size. Also: potency is read from the fitted curve at half-maximal effect. A digest of the protocol:
as §1

Where “and” joins values, the source holds several entries; their conditions need not be identical. Equal entries are not always repeated. Results filed as inconclusive are left out. Some structures have more than one record in an assay (separate samples or runs), and their calls can disagree. Calls of active or inactive are those of the source. Unless noted, calls follow the shape of the dose curve; as a rule, active = well fitted curve in the direction sought with a large enough effect; inconclusive = small, poorly fitted or top-dose-only effect, or another doubt; inactive = no such curve, though single readings can be large; an effect the other way counts as inactive or inconclusive.

Atrial natriuretic peptide receptor 2 (Homo sapiens), sequence (P20594 whole entry, looked up): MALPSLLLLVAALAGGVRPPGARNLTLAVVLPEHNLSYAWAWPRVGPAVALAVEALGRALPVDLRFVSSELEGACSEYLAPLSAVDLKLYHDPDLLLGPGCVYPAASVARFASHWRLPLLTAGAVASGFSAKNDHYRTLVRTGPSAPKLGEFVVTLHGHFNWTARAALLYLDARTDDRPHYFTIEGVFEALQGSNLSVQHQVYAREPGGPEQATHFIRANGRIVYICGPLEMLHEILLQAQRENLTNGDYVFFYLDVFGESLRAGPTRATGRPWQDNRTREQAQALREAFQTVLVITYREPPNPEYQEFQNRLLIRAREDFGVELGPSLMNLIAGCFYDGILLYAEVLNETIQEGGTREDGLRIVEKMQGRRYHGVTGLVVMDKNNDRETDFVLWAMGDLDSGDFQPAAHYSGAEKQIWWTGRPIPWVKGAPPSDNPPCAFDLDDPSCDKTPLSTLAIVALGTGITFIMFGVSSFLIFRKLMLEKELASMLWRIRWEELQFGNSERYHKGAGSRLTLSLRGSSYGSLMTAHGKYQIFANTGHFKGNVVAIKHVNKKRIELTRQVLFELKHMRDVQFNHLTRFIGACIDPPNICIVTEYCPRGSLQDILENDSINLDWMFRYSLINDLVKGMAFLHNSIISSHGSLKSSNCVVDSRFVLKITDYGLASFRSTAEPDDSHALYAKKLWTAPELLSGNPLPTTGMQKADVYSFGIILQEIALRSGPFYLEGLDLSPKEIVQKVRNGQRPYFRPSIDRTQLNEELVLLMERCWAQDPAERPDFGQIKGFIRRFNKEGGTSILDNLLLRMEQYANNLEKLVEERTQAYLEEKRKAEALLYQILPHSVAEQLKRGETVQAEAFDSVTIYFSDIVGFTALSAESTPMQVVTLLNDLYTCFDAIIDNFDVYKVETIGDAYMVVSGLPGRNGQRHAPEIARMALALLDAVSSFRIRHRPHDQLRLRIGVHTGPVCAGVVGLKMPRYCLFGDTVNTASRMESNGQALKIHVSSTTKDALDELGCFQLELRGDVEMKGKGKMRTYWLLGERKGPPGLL
Parathyroid hormone/parathyroid hormone-related peptide receptor (Homo sapiens), sequence (Q03431 whole entry, looked up): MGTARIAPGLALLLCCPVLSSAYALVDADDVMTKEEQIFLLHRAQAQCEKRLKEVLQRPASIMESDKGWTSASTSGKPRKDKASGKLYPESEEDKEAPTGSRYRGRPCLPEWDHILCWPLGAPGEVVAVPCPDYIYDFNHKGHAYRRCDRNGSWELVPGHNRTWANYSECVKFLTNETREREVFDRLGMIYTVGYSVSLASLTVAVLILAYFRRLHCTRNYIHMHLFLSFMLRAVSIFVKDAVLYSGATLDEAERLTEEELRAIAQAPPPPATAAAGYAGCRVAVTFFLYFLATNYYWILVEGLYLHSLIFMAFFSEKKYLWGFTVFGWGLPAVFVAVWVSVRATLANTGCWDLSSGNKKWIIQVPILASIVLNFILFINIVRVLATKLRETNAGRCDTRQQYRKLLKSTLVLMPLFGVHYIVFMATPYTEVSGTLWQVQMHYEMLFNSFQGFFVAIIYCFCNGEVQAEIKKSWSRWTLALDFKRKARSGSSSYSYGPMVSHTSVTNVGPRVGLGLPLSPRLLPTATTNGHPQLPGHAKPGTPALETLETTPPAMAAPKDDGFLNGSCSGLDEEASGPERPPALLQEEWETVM
T1 sequence (P78324 whole entry, looked up): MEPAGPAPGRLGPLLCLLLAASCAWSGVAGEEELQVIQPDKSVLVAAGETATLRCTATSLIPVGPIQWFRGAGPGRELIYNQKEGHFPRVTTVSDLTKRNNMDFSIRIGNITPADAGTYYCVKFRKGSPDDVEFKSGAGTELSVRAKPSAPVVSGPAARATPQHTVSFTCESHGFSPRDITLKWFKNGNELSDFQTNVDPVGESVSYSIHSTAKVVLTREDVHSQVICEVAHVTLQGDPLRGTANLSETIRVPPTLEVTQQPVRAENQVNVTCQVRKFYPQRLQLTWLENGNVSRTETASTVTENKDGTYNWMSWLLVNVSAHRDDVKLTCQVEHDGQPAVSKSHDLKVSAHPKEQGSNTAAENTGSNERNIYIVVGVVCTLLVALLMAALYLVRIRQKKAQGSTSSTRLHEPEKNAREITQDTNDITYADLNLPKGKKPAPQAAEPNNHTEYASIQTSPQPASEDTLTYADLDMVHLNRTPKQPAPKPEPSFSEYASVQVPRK
T1 sequence (Q08722 whole entry, looked up): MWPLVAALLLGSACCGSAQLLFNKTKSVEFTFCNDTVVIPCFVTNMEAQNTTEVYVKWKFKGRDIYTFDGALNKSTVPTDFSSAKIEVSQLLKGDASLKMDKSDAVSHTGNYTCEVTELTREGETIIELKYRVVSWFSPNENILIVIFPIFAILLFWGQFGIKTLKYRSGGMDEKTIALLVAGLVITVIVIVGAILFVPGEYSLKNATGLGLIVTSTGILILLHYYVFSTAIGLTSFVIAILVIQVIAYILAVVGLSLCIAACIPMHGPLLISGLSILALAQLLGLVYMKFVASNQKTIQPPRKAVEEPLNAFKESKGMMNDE
Atrial natriuretic peptide receptor 1 (Homo sapiens), sequence (P16066 whole entry, looked up): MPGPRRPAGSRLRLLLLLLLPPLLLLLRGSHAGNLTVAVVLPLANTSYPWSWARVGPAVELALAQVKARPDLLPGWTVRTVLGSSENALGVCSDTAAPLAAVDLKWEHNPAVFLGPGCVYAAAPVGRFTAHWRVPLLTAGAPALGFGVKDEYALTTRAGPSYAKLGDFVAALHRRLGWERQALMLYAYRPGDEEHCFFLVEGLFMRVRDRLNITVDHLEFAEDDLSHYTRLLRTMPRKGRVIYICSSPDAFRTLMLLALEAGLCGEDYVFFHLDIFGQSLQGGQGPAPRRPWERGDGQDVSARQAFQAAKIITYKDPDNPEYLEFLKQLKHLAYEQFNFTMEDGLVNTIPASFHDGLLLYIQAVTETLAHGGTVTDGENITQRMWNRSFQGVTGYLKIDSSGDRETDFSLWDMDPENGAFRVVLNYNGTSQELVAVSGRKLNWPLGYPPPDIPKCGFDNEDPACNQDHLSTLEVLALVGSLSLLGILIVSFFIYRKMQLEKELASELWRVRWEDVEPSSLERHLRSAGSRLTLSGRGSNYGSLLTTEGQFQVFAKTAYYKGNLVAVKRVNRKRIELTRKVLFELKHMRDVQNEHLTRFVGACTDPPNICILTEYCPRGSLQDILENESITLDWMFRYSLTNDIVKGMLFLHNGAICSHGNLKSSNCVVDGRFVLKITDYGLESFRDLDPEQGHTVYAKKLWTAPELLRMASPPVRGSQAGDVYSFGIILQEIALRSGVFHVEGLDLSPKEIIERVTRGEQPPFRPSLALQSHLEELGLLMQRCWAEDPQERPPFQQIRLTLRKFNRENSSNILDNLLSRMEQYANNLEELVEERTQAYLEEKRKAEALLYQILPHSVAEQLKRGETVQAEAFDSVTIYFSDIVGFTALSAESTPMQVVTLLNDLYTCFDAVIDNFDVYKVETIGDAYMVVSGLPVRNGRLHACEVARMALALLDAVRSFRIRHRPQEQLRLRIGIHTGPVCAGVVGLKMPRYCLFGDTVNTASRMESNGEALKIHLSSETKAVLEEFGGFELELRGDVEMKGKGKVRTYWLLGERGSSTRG

On to `O=C1N(c2ccccc2)c2ccccc2C1(Cc1ccncc1)Cc1ccncc1`, for which the Potency result in assay [1], in assay [2], in [5], in assay [6], in [7] and in [8] was “inactive” each time. Also, the Potency result in assay [9], in assay [10], in assay [11], in assay [12], in assay [13] and in assay [14] was “inactive” throughout. Further, the Potency result in assay [15], in [16] and in assay [17] was “inactive” each time. Moreover, the result in assay [3] and in assay [4] was inactive.

In the case of `Clc1ccc2c(c1)C(N1CCNCC1)=Nc1ccccc1O2`, the Potency in assay [18] was 8.26 µM (active). The Potency result in [2], in [5], in assay [6], in assay [19], in assay [20] and in assay [7] was “inactive” each time. Also, the Potency result in assay [8], in assay [9], in [10], in assay [11], in assay [12] and in assay [13] was “inactive” each time. Further, the Potency entry in [14], in [15], in assay [16] and in [17] was “inactive” throughout. The result in assay [3] and in [4] was inactive.

Turning to `COc1cc2c(c(OC)c1OC)-c1ccc(OC)c(=O)cc1[C@@H](NC(C)=O)CC2`, the Potency entry in assay [1], in assay [2], in [5] and in [6] was “inactive” throughout. Also, the outcome in assay [3] was inactive. Besides, the Potency in assay [20] is 0.0084 µM (active); in assay [7] it was 42.2 nM (active) and 1 nM (active); in assay [8], 6.7 nM (active); in [9] it was 4.2 nM (active) and 1 nM (active); in [10], 6.2 nM (active) and 172 nM (active); in assay [11], 42.2 nM (active) and 1 nM (active). In addition, the Potency is 5.3 nM (active) and 1.32 µM (active) in [13]; 8.4 nM (active) in [15]; 11 nM (active) and 1 nM (active) in [17].

Regarding `COc1ccc(CCN(C)CCCC(C#N)(c2ccc(OC)c(OC)c2)C(C)C)cc1OC` (stereo unspecified), the Potency result in [2], in assay [6], in assay [20], in assay [7], in [8] and in assay [9] was “inactive” each time. The Potency entry in assay [10], in [11], in assay [12], in assay [13], in [14] and in [15] was “inactive” throughout. Further, the Potency result in [16] and in [17] was “inactive” each time.

As for `CC[C@@]1(O)C(=O)OCc2c1cc1n(c2=O)Cc2cc3c(CN(C)C)c(O)ccc3nc2-1`, the Potency entry in assay [2] is “inactive and 41.8 nM (active)”; in assay [19], 26.4 nM (active) and 131 nM (active); in assay [7], 94.4 nM (active) and 52.6 nM (active); in assay [8], 26.6 nM (active) and 118 nM (active); in assay [9], 6.7 nM (active) and 23.5 nM (active); in assay [10] it was 19.5 nM (active) and 86.3 nM (active). Moreover, the Potency in assay [11] was 47.3 nM (active) and 26.4 nM (active); in assay [13] it was 29.9 nM (active) and 235 nM (active); in assay [14] it was 344 nM (active) and 1.71 µM (active); in [15], 26.6 nM (active) and 296 nM (active); in [16], 47.3 nM (active) and 41.8 nM (active); in assay [17] it was 309 nM (active) and 1.37 µM (active).

With `O=c1c(O)c(-c2ccc(O)c(O)c2)oc2cc(O)cc(O)c12`, the Potency result in assay [1], in assay [18], in assay [2], in [6], in assay [7] and in assay [12] was “inactive” throughout. The Potency was 14800 nM (active) in assay [8], 8.33 µM (active) in [9], 23.5 µM (active) in assay [11] and 24.1 µM (active) in assay [14].

On to `Cc1ccccc1N1C(=O)c2cc(S(N)(=O)=O)c(Cl)cc2NC1C` (stereo unspecified), for which the Potency entry in assay [1], in [18], in assay [2], in [6], in assay [19] and in assay [7] was “inactive” each time. Besides, the Potency result in [8], in [9], in [10], in assay [11], in assay [12] and in [13] was “inactive” throughout. Besides, the Potency entry in assay [14], in assay [15], in assay [16] and in assay [17] was “inactive” each time.

As for `CC[N+](CC)(CC)CCOc1cccc(OCC[N+](CC)(CC)CC)c1OCC[N+](CC)(CC)CC`, the Potency result in assay [1], in [18], in assay [2], in assay [6], in assay [19] and in assay [7] was “inactive” throughout. In addition, the Potency result in assay [8], in [9], in [10], in [11], in assay [12] and in assay [13] was “inactive” in each case. The Potency entry in [14], in [15], in [16] and in assay [17] was “inactive” in each case.

As for `Cc1ccc(-c2cc(C(F)(F)F)nn2-c2ccc(S(N)(=O)=O)cc2)cc1`, the Potency entry in assay [2], in [5], in assay [19], in assay [7], in [8] and in assay [11] was “inactive” each time. Further, the Potency result in [12], in assay [14], in [15], in assay [16] and in [17] was “inactive” throughout. Besides, the result in assay [3] was inactive. Further, the Potency in [13] is 16.8 µM (active).
